# Experimental data published in PubChem BioAssay (Tox21).
# Inconclusive results are not listed. Where a call stands in place of a potency, no number is given. Active and inactive are the calls of the source. Calls follow the shape of the dose curve; as a rule, active = well fitted curve in the direction sought with a large enough effect in the repeat runs; inconclusive = weak or mixed curves; inactive = no such curve, though single readings can be large; an effect the other way counts as inactive or inconclusive.
# Tested on: not listed separately
# Assay: qHTS assay to identify small molecule agonists of the constitutive androstane receptor (CAR) signaling pathway - cell viability counter screen (AID 1224836); also: nearly all actives have a fitted effect of over 45% in size
# Settings: HepG2-CYP2B6-hCAR viability, CellTiter-Fluor, 23 h, PK11195 added to every well; series mostly up to 92.4 µM
# How it was run: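 Fluorescence from CellTiter-Fluor indicates live cells after 23 h exposure. The human hepatoma line expresses hCAR and a CYP2B6-2.2kb reporter. Incubation medium contains 0.75 uM PK11195 (final).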
# Potency is read from the fitted curve at half-maximal effect.
Structure (SMILES),Potency,"viability change, negative = cytotoxic"
CC(C)(C)S,inactive,
C1CCCCC1,inactive,
CCCOC(=O)c1c(Cl)c(Cl)c(Cl)c(Cl)c1C(=O)OCCC,inactive,
CCCCCC,inactive,
Nc1ccn([C@H]2CS[C@@H](CO)O2)c(=O)n1,inactive,
Nc1nc(-c2ccc([N+](=O)[O-])cc2)cs1,inactive,
CCN(CC)CCOc1ccccc1C(=O)CCc1ccccc1,inactive,
CCN(CC)c1ccc(C(=C2C=CC(=[N+](CC)CC)C=C2)c2ccc(S(=O)(=O)O)cc2S(=O)(=O)[O-])cc1,24.3 µM (active),
COC(CC(C)CCCC(C)(C)O)OC (stereo not given),inactive,
O=c1[nH]c2cc(C(F)(F)F)c(N3CCOCC3)cc2n(CP(=O)(O)O)c1=O,inactive,
CCCCCCOC(=O)CCCCC,inactive,
CC(C)c1ccc(C(=O)N=C(N)N)cc1S(C)(=O)=O,inactive,
O=C(O)CNC(=O)c1ccccc1I,inactive,
COC(=O)Nc1nc2ccc(C(=O)C3CC3)cc2[nH]1,inactive,
O=C(O)c1cc(Cl)cc(Cl)c1O,inactive,
CC/C=C\C/C=C\C/C=C\CCCCCCCC(=O)OCC,inactive,
CC(C)N(C)C,inactive,
CCCCCCCCCCCCCCN(C)C,,5.26% [at 19 µM] (inactive)
CCCCCCCCCCCSCC(=O)O,inactive,
Cc1cc(CCC(=O)OCCOCCOCCOC(=O)CCc2cc(C)c(O)c(C(C)(C)C)c2)cc(C(C)(C)C)c1O,inactive,
C/C(C=O)=C\c1ccccc1,inactive,
COc1ccc(-c2cc(=S)ss2)cc1,inactive,

# Tested on: not listed separately
# Assay: qHTS assay to identify small molecule antagonists of the constitutive androstane receptor (CAR) signaling pathway - cell viability counter screen (AID 1224837); also: nearly all actives have a fitted effect of over 45% in size
# Settings: HepG2-CYP2B6-hCAR viability, CellTiter-Fluor, 23 h, co-treated with 50 nM CITCO; series mostly up to 92.4 µM
# How it was run: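 Multiplexed cytotoxicity read-out for the CAR antagonist screen: double-stable HepG2-CYP2B6-hCAR cells co-treated with 50 nM CITCO (final) and compound over 15 concentrations, incubated 23 hr, then assessed by CellTiter-Fluor fluorescence.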
Structure (SMILES),Potency,"activity change, negative = cytotoxicity"
CCCCCCCC(=O)OCCCCCC,inactive,
COc1ccc(-n2nc(C(F)F)cc2-c2ccc(S(C)=O)cc2)cc1 (stereo not given),inactive,
CC(C)(C(=O)c1cccnc1)c1cccnc1,inactive,
C[C@H](CS)C(=O)N1CCC[C@H]1C(=O)O,inactive,
O=C(NC(Cc1cc(=O)[nH]c2ccccc12)C(=O)O)c1ccc(Cl)cc1 (stereo not given),inactive,
CCN(CC)C(=O)N1CCN(C)CC1,inactive,
C1CCCCC1,inactive,
O=[N+]([O-])C1(Br)COCOC1,inactive,
Nc1ccn([C@H]2CS[C@@H](CO)O2)c(=O)n1,inactive,
Nc1nc(-c2ccc([N+](=O)[O-])cc2)cs1,inactive,
CCN(CC)c1ccc(C(=C2C=CC(=[N+](CC)CC)C=C2)c2ccc(S(=O)(=O)O)cc2S(=O)(=O)[O-])cc1,27.3 µM (active),
COC(CC(C)CCCC(C)(C)O)OC (stereo not given),inactive,
O=c1[nH]c2cc(C(F)(F)F)c(N3CCOCC3)cc2n(CP(=O)(O)O)c1=O,inactive,
CCCCCCOC(=O)CCCCC,inactive,
O=C(O)CNC(=O)c1ccccc1I,inactive,
O=C(O)c1cc(Cl)cc(Cl)c1O,inactive,
CC/C=C\C/C=C\C/C=C\CCCCCCCC(=O)OCC,inactive,
CC(C)N(C)C,inactive,
CCCCCCCCCCCCCCN(C)C,,-1.86% [at 19 µM] (inactive)
CCCCCCCCCCCSCC(=O)O,inactive,
Cc1cc(CCC(=O)OCCOCCOCCOC(=O)CCc2cc(C)c(O)c(C(C)(C)C)c2)cc(C(C)(C)C)c1O,inactive,
C/C(C=O)=C\c1ccccc1,inactive,

# Molecular target: Nuclear receptor subfamily 1 group I member 3 (Homo sapiens) (UniProt Q14994)
# Sequence (Q14994 whole entry, looked up): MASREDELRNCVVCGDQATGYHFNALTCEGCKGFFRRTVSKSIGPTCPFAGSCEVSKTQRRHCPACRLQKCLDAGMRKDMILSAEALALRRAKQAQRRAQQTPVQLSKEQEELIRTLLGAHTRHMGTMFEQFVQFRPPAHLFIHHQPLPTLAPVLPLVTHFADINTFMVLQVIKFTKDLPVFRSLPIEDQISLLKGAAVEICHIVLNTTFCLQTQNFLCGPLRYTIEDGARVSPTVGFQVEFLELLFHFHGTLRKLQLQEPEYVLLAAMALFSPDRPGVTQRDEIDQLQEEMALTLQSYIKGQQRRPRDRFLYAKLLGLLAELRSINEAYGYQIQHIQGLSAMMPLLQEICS
# Assay: qHTS assay to identify small molecule antagonists of the constitutive androstane receptor (CAR) signaling pathway (AID 1224838); also: nearly all actives have a fitted effect of over 40% in size
# Settings: HepG2-CYP2B6-hCAR luciferase, CITCO-stimulated, 24 h; series mostly up to 92.4 µM
# How it was run: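 Compounds were titrated across 15 concentrations onto HepG2 cells double-stably expressing hCAR and a CYP2B6-2.2kb reporter, together with 50 nM CITCO (final). After 24 h at 37 C, luciferase activity was measured by luminescence.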
Structure (SMILES),Potency,"activity, negative = inhibition"
Nc1cccc2c(N)cccc12,inactive,
COc1cc(NCc2ccc3nc(N)nc(N)c3c2C)cc(OC)c1OC,0.0266 µM (active),
CCCCCCCC(=O)OCCCCCC,inactive,
CC(C)C(O)C(C)(C)CO (stereo not given),8.91 µM (active),
CC(C)(C(=O)c1cccnc1)c1cccnc1,inactive,
Cc1ccc2c(c1[N+](=O)[O-])C(=O)c1ccccc1C2=O,0.673 µM (active),
C[C@H](CS)C(=O)N1CCC[C@H]1C(=O)O,inactive,
O=C(NC(Cc1cc(=O)[nH]c2ccccc12)C(=O)O)c1ccc(Cl)cc1 (stereo not given),inactive,
CC(=O)OCC(C)C,inactive,
COc1ccc(N)c([N+](=O)[O-])c1,inactive,
C1CCCCC1,inactive,
CCCOC(=O)c1c(Cl)c(Cl)c(Cl)c(Cl)c1C(=O)OCCC,inactive,
CCCCCC,inactive,
Nc1ccn([C@H]2CS[C@@H](CO)O2)c(=O)n1,inactive,
CCN(CC)CCOc1ccccc1C(=O)CCc1ccccc1,inactive,
COc1cc(C(C)=O)ccc1OCCCN1CCC(c2noc3cc(F)ccc23)CC1,inactive,
COC(CC(C)CCCC(C)(C)O)OC (stereo not given),inactive,
O=c1[nH]c2cc(C(F)(F)F)c(N3CCOCC3)cc2n(CP(=O)(O)O)c1=O,inactive,
CC(C)c1ccc(C(=O)N=C(N)N)cc1S(C)(=O)=O,inactive,
O=C(O)CNC(=O)c1ccccc1I,inactive,
CC(C)N(C)C,inactive,
CCCCCCCCCCCCCCN(C)C,,21.5% [at 19 µM] (inactive)
CCCCCCCCCCCSCC(=O)O,inactive,
Cc1cc(CCC(=O)OCCOCCOCCOC(=O)CCc2cc(C)c(O)c(C(C)(C)C)c2)cc(C(C)(C)C)c1O,inactive,
C/C(C=O)=C\c1ccccc1,inactive,
COc1ccc(-c2cc(=S)ss2)cc1,inactive,

# Molecular target: Nuclear receptor subfamily 1 group I member 3 (Homo sapiens) (UniProt Q14994)
# Assay: qHTS assay to identify small molecule agonists of the constitutive androstane receptor (CAR) signaling pathway (AID 1224839); also: nearly all actives have a fitted effect of over 15% in size
# Settings: HepG2 hCAR CYP2B6-luciferase, agonist mode, 24 h; series mostly up to 92.4 µM
# How it was run: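 Stable hCAR/CYP2B6-2.2kb HepG2 line in DMEM with 10% FBS; compounds (15 concentrations) and 0.75 uM PK11195 final, 24 h at 37 C/5% CO2, then ONE-Glo luminescence after 30 min.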
row,Structure (SMILES),Potency
1,Nc1cccc2c(N)cccc12,24.3 µM (active)
2,COc1cc(NCc2ccc3nc(N)nc(N)c3c2C)cc(OC)c1OC,inactive
3,CC(C)C(O)C(C)(C)CO (stereo not given),inactive
4,Cc1ccc2c(c1[N+](=O)[O-])C(=O)c1ccccc1C2=O,inactive
5,C[C@H](CS)C(=O)N1CCC[C@H]1C(=O)O,inactive
6,CC(=O)OCC(C)C,inactive
7,O=[N+]([O-])C1(Br)COCOC1,inactive
8,CCCCCC,inactive
9,CCN(CC)CCOc1ccccc1C(=O)CCc1ccccc1,26.6 µM (active)
10,CN(C)CC/C=C1\c2ccccc2Sc2ccc(Cl)cc21,inactive
11,COc1cc(C(C)=O)ccc1OCCCN1CCC(c2noc3cc(F)ccc23)CC1,inactive
12,COC(CC(C)CCCC(C)(C)O)OC (stereo not given),inactive
13,CC(C)c1ccc(C(=O)N=C(N)N)cc1S(C)(=O)=O,inactive
14,CCCCCCCCCCCSCC(=O)O,inactive
15,COc1ccc(-c2cc(=S)ss2)cc1,23.7 µM (active)
